Measured values: PubChem BioAssay AID592 (National Center for Advancing Translational Sciences (NCATS), 2007)
Values joined by “and” are separate entries in the source; they are usually repeats but may differ in a detail not shown here. Identical values can stand only once. The whole screen tested about 59,000 compounds, of which fewer than 10 were called active. No rule for the calls is given here. Only a sample is shown.

Assay: qHTS Assay for Spectroscopic Profiling in A647 Spectral Region
Conditions: Compound fluorescence, A647 channel (570/671 nm), Tris buffer; stronger effect = higher value
From the text: NIH Molecular Libraries Screening Centers Network [MLSCN] NIH Chemical Genomics Center [NCGC] […] Occasionally, the artifactual effect may originate from the compounds own spectral or other biophysical properties which generally tend to track its assay concentration. Pre-screening/profiling the library with respect to the compounds spectral properties should help one exclude false positives early on. While the most informative fluorescent profiling data set is obtained by performing a full excitation and emission scan of each well by using a monochromator-based plate reader, such an approach is practical only on a very limited scale as scanning each well requires long time. An alternative approach, applied here, is to perform plate reader scans using selected excitation and emission wavelength pairs to generate a multidimensional relational database that correlates compound concentration and the respective relative fluorescence intensity at a given wavelength set. A standard curve of Alexa 647 (A647) present on each plate as six-point concentration series, was used to compute a normalized fluorescence response, termed dye-equivalent concentration, for each compound at each concentration.
NCGC Assay Protocol Summary: Buffer: 100 mM Tris buffer, pH 8.0 Dye standard plate: The wells in columns 1 through 4 of a Kalypsys polypropylene 1536-well compound plate were filled with standard solutions of fluorophore corresponding to the spectral region of interest. Solutions of A647 were placed in the following wells: AC1, AD1: 3 mM, AC2, AD2: 300 uM, AC3, AD3: 30 uM, AC4, AD4: zero (DMSO), AE1, AF1: 3 uM, AE2, AF2: 900 nM, AE3, AF3: 300 nM, AE4, AF4: zero (DMSO). Assay Steps: Six uL of buffer were dispensed to 1536-well Greiner black plates. Compounds and dye standards (23 nL) were transferred via Kalypsys PinTool. The plates were incubated for 15 min at room temperature, and then read on ViewLux (Perkin-Elmer) High-throughput CCD imager using 570 nm and 671 nm excitation and emission filter set. Keywords: NIH Roadmap, MLSCN, MLI, MLSMR, qHTS, NCGC, A647, A-647, Fluorescent Profiling.

Max dye-equivalent concentration, inactive:
Cc1c(C(=O)Nc2ccccc2Cl)oc2ccc(S(=O)(=O)N3CCC4(CC3)OCCO4)cc12 45 nM
CCC(Oc1ccccc1)C(=O)NCc1cccnc1 (stereo not drawn) 1.3 nM
CC(C)OC(=O)c1sc2nc3c(cc2c1N)C(=O)CCC3 12 nM
Cn1cc(-c2nc3cncnc3n(-c3ccccc3)c2=O)c2ccccc21 1 nM
O=C(/C=N/O)Nc1ccccc1 1 nM
CCOC(=O)N1CCN(S(=O)(=O)c2ccc(C(=O)Nc3ccc(F)cc3F)cc2)CC1 29 nM
COc1ccccc1N1CCN(CCCCOc2ccc(F)cc2)CC1 1 nM
COc1ccc2nc(N3CCCC(O)C3)c(C#N)cc2c1 (stereo not drawn) 22 nM
CCCCN(CC)CCCNC(=O)CS(=O)(=O)Cc1nc(-c2cccc(OC)c2)oc1C 1 nM
COC(=O)c1ccccc1NC(=O)CN(Cc1ccccc1)S(C)(=O)=O 1 nM
COc1cccc(OC)c1OCCN1CCN(C(=O)c2ccco2)CC1 1 nM
Cc1cc(Cl)ccc1N1C(=O)CC(SCCC(=O)O)C1=O (stereo not drawn) 1 nM
COc1ccc(CC(=O)Nc2c3c(nn2-c2cccc(Cl)c2)CS(=O)C3)cc1 (stereo not drawn) 12 nM
Cc1c(C(=O)OCc2cc(=O)n3cc(Br)ccc3n2)oc2ccccc12 28 nM
CCOC(=O)N1CCN(C(=O)c2cn(C)c3ccc(S(=O)(=O)N4CCCC4)cc3c2=O)CC1 21 nM
Cc1cc(NC(=O)COc2ccc(Cl)cc2Cl)n(CCC#N)n1 18 nM
Cc1ccc(S(=O)(=O)NCc2cn3ccsc3n2)c(C)c1 18 nM
CCOc1cc(-c2nc3cc(C)ccn3c2NCC2CCCO2)ccc1O (stereo not drawn) 14 nM
CC(C)C(C(=O)NC1CCCCC1)N(CC1CCCO1)C(=O)CNS(=O)(=O)c1ccc(F)cc1 (stereo not drawn) 1 nM
COc1ccccc1N1CCN(c2nc3ccccc3n3nnnc23)CC1 42 nM
O=C(c1cccc(F)c1)N1CCC2(CC1)CCN(c1ccccc1)CC2 1.1 nM
COc1ccccc1CNCc1cccs1 25 nM
O=C(CN1C(=O)COc2ccccc21)NCCN1CCc2ccccc2C1 23 nM
CC(C)CCNC(=O)C(C)N(C(=O)Cn1nnc(-c2ccc(F)cc2)n1)C1CCCC1 (stereo not drawn) 1 nM
CN1CCN(S(=O)(=O)c2ccc(NC(=O)c3ccco3)cc2)CC1 3.8 nM
CCOC(=O)CSc1nc2sc3c(c2c(=O)[nH]1)CC(C)(C)OC3 2.2 nM
Cc1cc(=O)oc(C)c1C(=O)Nc1cnc2ccccc2c1 5.4 nM
CN(C)CCSc1nc(N)c2c3c(sc2n1)COC(C)(C)C3 6.7 nM
Cc1ccc(C(=O)CSc2nnc(Cn3nnc4ccccc43)n2C)cc1 15 nM
CCCc1cc(=O)n2[nH]c(SCc3ccccc3)nc2n1 28 nM
O=C(c1ccco1)N(Cc1nc2ccccc2c(=O)[nH]1)C1CCCC1 41 nM
COC(=O)[C@H](CCSC)NC(=O)Nc1ccc(OC)cc1 5.2 nM
CC[N+](C)(CC)CCC[n+]1c(-c2ccccc2)c2cc(N)ccc2c2ccc(N)cc21 1.7 nM
O=c1c(CCc2ccccc2)nc2cnc(N3CCNCC3)nc2n1Cc1cccs1 1 nM
O=C(OCC(=O)N1CCN(C(=O)c2ccco2)CC1)c1ccccc1Cc1ccccc1 7.2 nM
CCOc1ccccc1N=C1NC(=O)CS1 4.1 nM
CCOC(=O)C1CCN(C(c2cc3cc(C)cc(C)c3[nH]c2=O)c2nnnn2C2CCCCC2)CC1 (stereo not drawn) 1 nM
CCCSC1=C(C#N)C(c2ccccc2C)C(C(=O)OC)C(=O)N1 (stereo not drawn) 58 nM
COCC(C)n1c(SCc2ccc(C(=O)OC)o2)nc2ccccc2c1=O (stereo not drawn) 1.6 nM
COC(=O)c1ccc(C2CC(=O)Nc3cc(OC)c(OC)cc32)cc1 (stereo not drawn) 1 nM
CC(C)c1nc(N2CCOCC2)c(C#N)c2c1COC(C)(C)C2 69 nM
CCCC(=O)Nc1c(O)c2ccccc2[nH]c1=O 1 nM
C=C(C)CSc1nc(N)c2c3c(sc2n1)CCC3 1.9 nM
O=C(OC1CCOC1=O)c1ccc(-c2nc3ccccc3s2)s1 (stereo not drawn) 1 nM
CCCS(=O)(=O)C(=C1Nc2ccccc2N1)S(=O)(=O)CCC 1 nM
CSc1sc(C)cc1C1C(C#N)=C(N)N(c2cccnc2)C2=C1C(=O)CCC2 (stereo not drawn) 18 nM
CCN(CC)C(=O)N1CCN(C(=O)c2ccc(C)cn2)CC1 1 nM
CCC(CC)c1nnc(NS(=O)(=O)Cc2ccccc2)s1 5 nM
COC(=O)c1c(NC(=O)c2cccs2)sc2c1CCCC2 1 nM
CC1CCC(NC(=O)c2ccc(N3CCCC3=O)cc2)CC1 (stereo not drawn) 6 nM
CCCNC(=O)Nc1ccccc1C(=O)Nc1ccc(OC)cc1 1.2 nM
COc1ccccc1-n1nnnc1S(=O)(=O)Cc1ccc(Cl)cc1 37 nM
CCN1C(=O)/C(=C2/Sc3ccccc3N2CCCS(=O)(=O)O)SC1=S 1 nM
CCCCC(=O)Nc1ccc(C(=O)NCCCn2ccnc2)cc1 2.5 nM
CCOC(=O)CNC(=O)CSc1nnc(COc2ccc(Cl)cc2)n1CC 39 nM
N#C/C=C1\Sc2ccccc2C(=O)N1CC(=O)N1CCN(S(=O)(=O)c2ccccc2)CC1 1 nM
N#CC1=C(N)C(C#N)(C#N)[C@H](c2ccsc2)[C@H]2COCC=C12 25 nM
CC(C)C[C@H](NC(=O)[C@@H]1O[C@H]1C(=O)O)C(=O)NCCCCN=C(N)N 60 nM and 51 nM
